Here are results for 15 compounds from PubChem BioAssay (NCI).

Among the test systems are T-47D breast; BT-549 breast; MDA-MB-435 melanoma; SW-620 colon; MCF7 breast; HCT-116 colon; HCC-2998 colon; KM12 colon; MDA-MB-468 breast.
What all share (assay): NCI-60 one-dose screen, 48 h (100 = growth as untreated, 0 = no growth, -100 = all killed)
Common to all, as to details: 10 µM unless noted

Compounds without any hit were thinned out: in the full panel of roughly 83,000, 20% have a hit.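 Cell lines were cultured in 96-well plates, exposed to a single compound concentration, and assessed for percent growth 48 hours later.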 A number with no mark means an inactive call. Active and inactive are the calls of the source. Rule for the calls: active = growth percent below 10; inactive = the rest.

Turning to `COc1cc(CNC(=O)C[C@H](C)CCC=C(C)C)ccc1OCc1cn(-c2ccccc2Cl)nn1`, the growth with T-47D breast was 9.14% (active); in the experiment on BT-549 breast, 28.2%; in the experiment with MDA-MB-435 melanoma it was 66.5%; with SW-620 colon, 80.2%; with MCF7 breast it was 40.6%; in the experiment with HCT-116 colon, 49.7%. For the same compound, the growth with HCC-2998 colon is 91.9%; with KM12 colon it was 63%; in the experiment on MDA-MB-468 breast it was 28.5%.
Take `c1ccc(CSc2nnc(-c3ccc4nc(-c5ccccc5)[nH]c4c3)o2)cc1`: the growth in the experiment on T-47D breast was 15.4%; with BT-549 breast, 35.4%; with MDA-MB-435 melanoma, 9.59% (active); in the experiment on SW-620 colon, 10%; in the experiment with MCF7 breast, 1.53% (active); in the experiment with HCT-116 colon it was 2.99% (active). For the same compound, the growth was 62% in the experiment on HCC-2998 colon, 55% in the experiment on KM12 colon and 2.91% (active) in the experiment on MDA-MB-468 breast.
As to `CCCCCCCCc1ccc(C(=O)Nc2cccc(O)c2)cc1`, the growth was 67.7% with T-47D breast; 51.2% in the experiment with BT-549 breast; 50.5% in the experiment with MDA-MB-435 melanoma; 93.5% with SW-620 colon; 60.3% in the experiment on MCF7 breast; 65% in the experiment with HCT-116 colon. Further, the values for the growth in the experiment on HCC-2998 colon, with KM12 colon and with MDA-MB-468 breast were 109%, 54.3% and 90.9%, respectively.
In the case of `COc1cc2cc(C(=O)N3C[C@@H](CCl)c4c3cc(OC(=O)N(CCC(=O)N3CCN(C)CC3)[C@H]3CCSSC3)c3ccccc43)[nH]c2c(OC)c1OC`, the growth was 8.8% (active) with T-47D breast; -81.1% (active) in the experiment with BT-549 breast; -48.5% (active) with MDA-MB-435 melanoma; -42.4% (active) with SW-620 colon; -79.9% (active) in the experiment with MCF7 breast; -41.4% (active) in the experiment on HCT-116 colon. The growth in the experiment on HCC-2998 colon is -94.3% (active); with KM12 colon, -29% (active); in the experiment on MDA-MB-468 breast, -91.5% (active).
With `COc1ccc(Nc2nnc(-c3c[nH]c4ccccc34)o2)cc1`, the growth in the experiment with T-47D breast was 71.9%; with BT-549 breast, 77.8%; with MDA-MB-435 melanoma it was 81.9%; in the experiment with SW-620 colon it was 93%; in the experiment with MCF7 breast, 58.6%; in the experiment on HCT-116 colon it was 92.4%. Further, the growth is 108% in the experiment on HCC-2998 colon, 65.3% in the experiment on KM12 colon and -7.14% (active) with MDA-MB-468 breast.
For the compound `CCCCCCCCc1ccc(C(=O)Nc2ccc(C)c(OP(=O)(O)O)c2)cc1`, the growth in the experiment with T-47D breast is 90%; in the experiment with BT-549 breast, 88.9%; in the experiment with MDA-MB-435 melanoma, 102%; in the experiment with SW-620 colon it was 103%; in the experiment on MCF7 breast, 88.3%; in the experiment on HCT-116 colon, 106%. For the same compound, the results for the growth in the experiment on HCC-2998 colon, with KM12 colon and in the experiment with MDA-MB-468 breast were 125%, 95.5% and 104%, respectively.
`Nc1cc2ccccc2c(=O)n1NC(=O)c1ccc(Br)cc1`: the growth was 94.8% with T-47D breast; 136% in the experiment with BT-549 breast; 103% in the experiment with MDA-MB-435 melanoma; 98.4% in the experiment on SW-620 colon; 74.6% with MCF7 breast; 95.1% with HCT-116 colon. The growth with HCC-2998 colon was 97.5%; with KM12 colon, 92.7%; in the experiment with MDA-MB-468 breast, -54.9% (active).
As to `C#CCCCNCCNc1ccnc2cc(Cl)ccc12`, the growth was 71% in the experiment on T-47D breast; 66.5% with BT-549 breast; 59.7% with MDA-MB-435 melanoma; 76.8% with SW-620 colon; 52% with MCF7 breast; 49.5% in the experiment with HCT-116 colon. The values for the growth in the experiment on HCC-2998 colon, in the experiment with KM12 colon and with MDA-MB-468 breast were 62%, 91.3% and 50.4%, respectively.
For the compound `Cc1ccc(Cl)cc1NC(=O)Nc1nc2ccc([N+](=O)[O-])cc2s1`, the growth with T-47D breast was -19.7% (active); with BT-549 breast, -30.3% (active); in the experiment with MDA-MB-435 melanoma, -18.2% (active); in the experiment with SW-620 colon, -21.9% (active); in the experiment on MCF7 breast, 0.201% (active); in the experiment with HCT-116 colon, -37.7% (active). Further, the growth in the experiment with HCC-2998 colon was -10.1% (active); in the experiment with KM12 colon, -2.73% (active); in the experiment with MDA-MB-468 breast, -39.3% (active).
As to `Nc1nn2c(-c3cc4cc(Br)ccc4oc3=O)ccnc2c1N=Nc1ccccc1`, the growth was 29.6% in the experiment with T-47D breast; -45.3% (active) in the experiment on BT-549 breast; 71.2% in the experiment on MDA-MB-435 melanoma; 50.7% in the experiment on SW-620 colon; 20% in the experiment on MCF7 breast; 3.34% (active) with HCT-116 colon. Besides, the values for the growth with HCC-2998 colon, in the experiment on KM12 colon and in the experiment on MDA-MB-468 breast were 30.2%, 26.1% and 46.2%, respectively.
Regarding `Cn1cc(-c2cc(N)n3nc(-c4c[nH]c5ccc(Cl)cc45)cc3n2)c2cc(Br)cnc21`, the growth in the experiment with T-47D breast is -50% (active); with BT-549 breast, -16.1% (active); in the experiment with MDA-MB-435 melanoma, -80.8% (active); in the experiment with SW-620 colon it was -79.1% (active); in the experiment on MCF7 breast, -59.8% (active); in the experiment with HCT-116 colon it was -74.3% (active). Also, the growth in the experiment on HCC-2998 colon was -99% (active); in the experiment with KM12 colon, -68.8% (active); with MDA-MB-468 breast it was -93.6% (active).
As to `COc1ccc(OC)c(Cn2cc(C#N)c(N)c2C(=O)c2ccc(Br)cc2)c1`, the growth in the experiment on T-47D breast was 35.6%; in the experiment on BT-549 breast, -86.3% (active); with MDA-MB-435 melanoma, 0.655% (active); in the experiment on SW-620 colon, 31.2%; in the experiment on MCF7 breast, 27.9%; with HCT-116 colon, 24.3%. Further, the growth in the experiment on HCC-2998 colon is 71.8%; in the experiment on KM12 colon, 40%; in the experiment on MDA-MB-468 breast, 2.73% (active).
Regarding `Cc1cc(C(NC(=O)CCCCCNc2cccc3c2C(=O)N(C2CCC(=O)CC2=O)C3=O)c2cccc(N(C)C)c2)c(O)c2ncccc12` (stereo not given), the growth was 4.11% (active) in the experiment on T-47D breast; -8.92% (active) in the experiment on BT-549 breast; 36.1% with MDA-MB-435 melanoma; 23.7% with SW-620 colon; 10.9% with MCF7 breast; 13.8% in the experiment on HCT-116 colon. For the same compound, the growth is 14.6% with HCC-2998 colon, 15.3% in the experiment on KM12 colon and -24.4% (active) in the experiment with MDA-MB-468 breast.
Take `COc1c2c(cc3c1C(CCc1ccccc1)N(C)CC3)OCO2` (stereo not given): the growth in the experiment on T-47D breast is -22.3% (active); in the experiment on BT-549 breast, -28.8% (active); in the experiment on MDA-MB-435 melanoma, 5.73% (active); in the experiment with SW-620 colon, 1.49% (active); in the experiment with MCF7 breast, -34.4% (active); with HCT-116 colon, 3.07% (active). The results for the growth in the experiment with HCC-2998 colon, in the experiment with KM12 colon and with MDA-MB-468 breast were -31.5% (active), -28.3% (active) and -61.8% (active), respectively.
Turning to `COc1ccc(SC2c3cc(OC)ccc3Oc3nc(N)c(C#N)c(N)c32)cc1` (stereo not given), the growth was 77.4% with T-47D breast; 24.5% in the experiment with BT-549 breast; 87.5% with MDA-MB-435 melanoma; 69.5% with SW-620 colon; 49.2% in the experiment with MCF7 breast; 78% in the experiment on HCT-116 colon. The growth in the experiment with HCC-2998 colon is 117%; with KM12 colon it was 61.2%; in the experiment on MDA-MB-468 breast it was 98.6%.
